Article PMC4336329 (PLoS ONE, 2015)
In all, about 310,000 compounds went through this assay and about 2,200 (0.71%) showed an effect of 50% or more. The effect is printed as a negative number. What follows is part of a selection rich in strong results, with near analogues and random picks from the rest.

These compounds were tested against human ether-à-go-go-related gene (hERG) potassium channel (human, UniProt Q12809) (assay: primary screen, population patch clamp on CHO cells stably expressing hERG; higher = less effect of the substance).
human ether-à-go-go-related gene (hERG) potassium channel, sequence (Q12809 whole entry, looked up): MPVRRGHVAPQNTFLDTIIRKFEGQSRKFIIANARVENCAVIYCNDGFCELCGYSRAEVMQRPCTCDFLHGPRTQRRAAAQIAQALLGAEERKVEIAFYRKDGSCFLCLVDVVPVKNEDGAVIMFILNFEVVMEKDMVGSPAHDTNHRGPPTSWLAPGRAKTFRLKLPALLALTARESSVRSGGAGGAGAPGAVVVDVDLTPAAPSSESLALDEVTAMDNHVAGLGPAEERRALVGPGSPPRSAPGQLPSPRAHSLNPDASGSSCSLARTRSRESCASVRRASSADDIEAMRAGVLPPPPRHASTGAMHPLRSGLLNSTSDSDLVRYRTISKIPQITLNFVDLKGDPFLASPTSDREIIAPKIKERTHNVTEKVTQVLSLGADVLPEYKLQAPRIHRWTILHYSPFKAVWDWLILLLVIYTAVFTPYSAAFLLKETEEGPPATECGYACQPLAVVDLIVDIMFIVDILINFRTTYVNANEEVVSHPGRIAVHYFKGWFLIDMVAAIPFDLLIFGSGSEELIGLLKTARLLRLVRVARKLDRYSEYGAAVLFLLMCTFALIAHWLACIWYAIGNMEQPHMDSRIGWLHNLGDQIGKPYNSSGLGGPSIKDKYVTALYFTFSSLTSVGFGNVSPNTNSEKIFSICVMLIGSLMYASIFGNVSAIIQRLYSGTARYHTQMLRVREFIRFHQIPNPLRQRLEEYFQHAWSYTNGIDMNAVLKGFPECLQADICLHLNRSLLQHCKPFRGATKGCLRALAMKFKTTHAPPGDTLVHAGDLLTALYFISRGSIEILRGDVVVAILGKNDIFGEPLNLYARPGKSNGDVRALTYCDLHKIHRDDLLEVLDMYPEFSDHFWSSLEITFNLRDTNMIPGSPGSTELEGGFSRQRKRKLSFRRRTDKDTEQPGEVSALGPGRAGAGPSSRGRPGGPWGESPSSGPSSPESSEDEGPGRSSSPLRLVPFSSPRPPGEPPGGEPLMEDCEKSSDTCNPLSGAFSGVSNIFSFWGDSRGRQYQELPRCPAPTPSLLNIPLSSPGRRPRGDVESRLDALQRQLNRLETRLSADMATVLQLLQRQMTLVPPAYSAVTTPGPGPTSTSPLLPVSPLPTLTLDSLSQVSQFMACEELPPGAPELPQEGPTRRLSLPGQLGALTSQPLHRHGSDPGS

Structure (SMILES) | hERG current change (%, negative = inhibition) at 1uM [%]
COc1ccc(C(=O)NC2CC2)cc1OC1CCN(Cc2cnn(C)c2C)CC1 | -2
CCOc1ccc2[nH]c(=O)c(CN(CCN3CCOCC3)Cc3nnnn3C(C)(C)CC)cc2c1 | 12.1
CCN1CCN(S(=O)(=O)c2cc(OC)ccc2OC)CC1 | 19
N=c1c(C(=O)NCc2ccco2)cc2c(=O)n3ccccc3nc2n1C1CCCC1 | -82.2
O=C(O)C(=O)O.OCc1ccccc1OCCCN1CCC(Cc2ccccc2)CC1 | -65.9
Cc1ccc(Cn2c(N)c(S(=O)(=O)c3cccs3)c3nc4ccccc4nc32)cc1 | 5.35
Cc1nn2cc(-c3ccc(Cl)cc3)cnc2c1Cl | 13.1
CCOC(=O)Cn1c(=O)oc2cc(S(=O)(=O)N(C)c3cccc(C)c3)ccc21 | -1.77
N=c1c(C(=O)NCCN2CCOCC2)cc2c(=O)n3ccccc3nc2n1Cc1ccc(F)cc1 | -19.2
CCNC(=S)N1CCN(c2ccc([N+](=O)[O-])cc2)CC1 | -50.5
CC1(C)O[C@@H]2C[C@H]3[C@@H]4C[C@H](F)C5=CC(=O)CC[C@]5(C)[C@H]4[C@@H](O)C[C@]3(C)[C@]2(C(=O)CO)O1 | 18.1
CC(=O)c1c(C)[nH]c(C(=O)OCc2ccc(F)cc2Cl)c1C | 10.6
O=C(COc1ccccc1[N+](=O)[O-])NCC1(N2CCCCC2)CCCCC1 | -4.91
Oc1c(Br)cc(Br)cc1C=Nc1ccc2c(c1)OCCO2 | 12.2
Cc1c(N=C2NC(=O)/C(=C/c3cccc([N+](=O)[O-])c3)S2)c(=O)n(-c2ccccc2)n1C | 12.1
O=C(NCc1cccnc1)C12CC3CC(CC(Cl)(C3)C1)C2 | 19
CCNC(=O)NC(=O)C(C)N1C(=O)NC(c2ccccc2)(c2ccccc2)C1=O (stereo not drawn) | -2.55
O=C(NC1CCCCC1)C(c1ccncc1)N(C(=O)Cn1nnc(-c2cccs2)n1)C1CCCC1 (stereo not drawn) | -4.68
CCOCCCNC(c1ccccc1)c1ccncc1 (stereo not drawn) | 15.3
CCC(=O)Nc1ccc(C(=O)n2nc(C)cc2C)cc1 | 1.88
CC1(C)C(=O)N(CCN2CCC(C(=O)c3ccc(F)cc3)CC2)c2ccccc21.Cl | -60.8
CCOC(=O)COc1c(-c2ccc(OC)cc2)oc2ccccc2c1=O | 9.81
Cc1ccc(NC(=O)CCN2CCN(C)CC2)cc1.Cl | 14.9

Structure (SMILES) | hERG current change (%, negative = inhibition) at 1uM [%]
CCOC(=O)C1CCCN(CC(=O)Nc2c(C(=O)OC)[nH]c3ccc(Br)cc23)C1 (stereo not drawn) | -3.53
CCOC(=O)N1CCC(N2CCCC(C(=O)c3cccc(OC)c3)C2)CC1 (stereo not drawn) | -13.2
COc1ccccc1CN1CCC(n2nccc2NC(=O)c2ccccc2Cl)CC1 | -47.2
COc1ccc(C(=O)OCCc2sc[n+](CC(=O)c3ccccc3)c2C)cc1.[Br-] | 9.69
O=C(O)C(=O)O.c1ccc(-c2ccccc2OCCCN2CCCC2)cc1 | -49.4
COc1ccc(-c2cc(C(=O)N3CCN(c4ccccc4F)CC3)c3ccccc3n2)c(OC)c1 | 4.75
CCC(CC)NC(=O)Nc1ccccc1C | 11.5
OCCC1CN(Cc2cc3ccccc3o2)CCN1Cc1ccc(F)cc1 (stereo not drawn) | 15.2
Cc1ccccc1N1CCN(CCCOc2ccc3c(C)cc(=O)oc3c2)CC1 | -56.2
Cc1cc(N2CCN(C/C=C/c3ccccc3)CC2)n2ncnc2n1 | -52.2
CCn1cc(Cl)c(C(=O)Nc2nc3ccccc3n2CCN2CCCCC2)n1 | -51.8
O=C(O)c1cccc(N2C(=O)CSC2=S)c1 | 11.7
COc1ccccc1C(=O)Nc1ccnn1C1CCN(C)CC1 | 4.47
O=c1c2[nH]c3ccc(F)cc3c2ncn1CC1CCCO1 (stereo not drawn) | 4.81
COc1ccc(-c2cc(=[NH+]c3ccccc3)c3cc(C)ccc3o2)cc1.[O-][Cl+3]([O-])([O-])[O-] | 14
CCCCCCCNC1=CC(=O)CC(c2ccccc2)C1 (stereo not drawn) | -63.2
CCOC(=O)N1CCC(NCCNC(=O)c2cccs2)CC1 | 5.13
Cc1c(O)ccc(C(=O)CN2CCN(c3ccccc3)CC2)c1O | 13.2
COC(=O)c1ccc(NC(=S)NC(=O)c2cc(-c3ccccc3)nc3ccccc23)cc1 | 9.36
c1nc(NCC2(N3CCOCC3)CCCCC2)c2ccsc2n1 | -54.5
CN1CCN(C(=O)C2CCC(=O)N(Cc3cccc(C(F)(F)F)c3)C2)CC1 (stereo not drawn) | 6.99
COc1ccc(NC(=O)CN2CCN(S(=O)(=O)c3ccc(F)cc3)CC2)cc1Cl | 7.03
COc1ccc(C(=O)NC2CC2)cc1OC1CCN(Cc2ccc(F)cc2F)CC1 | -75.1

Structure (SMILES) | hERG current change (%, negative = inhibition) at 1uM [%]
CCOc1ccccc1NC(=O)C(NCC1(N2CCCCC2)CCCCC1)c1ccccc1.O=C(O)C(=O)O (stereo not drawn) | -57.4
Cc1ccccc1OCCC(=O)Nc1ccc(F)c(Cl)c1 | 13.7
CCC(C)N(C(=O)COC(=O)c1nc2nc(C)cc(C)n2n1)C1CCS(=O)(=O)C1 (stereo not drawn) | 21.2
CCCCC(=O)Nc1cc(N(C)C)nc2ccccc12 | -30.7
O=C(NCCN1CCOCC1)/C(=C/c1ccc(Cl)cc1)NC(=O)c1ccccc1 | -83.1
CCOC(=O)C1(CC2CC2)CCN(Cc2ccc(OC)cc2F)CC1 | -73.3
CN1CCN(CCCN(Cc2ccco2)C(=S)Nc2ccc(Cl)cc2)CC1 | -53.8
Cc1oc(-c2ccccc2Cl)nc1CN1CCCN(C(=O)c2ccco2)CC1 | -21.4
COc1ccc(/C(C)=N/N=C2/NC(=O)CC(C(=O)O)S2)cc1 (stereo not drawn) | 5.89
CCN(CC)C(=O)c1ccc(NC(=O)c2ccc(-n3cncn3)c([N+](=O)[O-])c2)cc1 | 4.18
Cc1ccc(Nc2nc(N)nc(CN3CCN(Cc4ccc5c(c4)OCO5)CC3)n2)cc1 | -53.4
C/C=C/c1ccc(OCCNCc2ccccc2)c(OC)c1.O=C(O)C(=O)O | 4.38
COc1ccc(CCNCC(O)COc2c(C)cccc2C)cc1OC.O=C(O)C(=O)O (stereo not drawn) | 7.9
Cc1ccc(-c2nc(CS(=O)CC(=O)NCCN3CCCCCC3)c(C)o2)cc1 (stereo not drawn) | 15.5
Cc1ccc(COC(=O)c2cc(S(=O)(=O)N3CCCCC3)ccc2N2CCOCC2)cc1 | -1.22
CCc1ccc(N2C(=O)CC(N3CCN(Cc4ccc5c(c4)OCO5)CC3)C2=O)cc1 (stereo not drawn) | -1.13
CCOC(=O)N1CCN(C(=O)/C(=C/c2cccs2)NC(=O)c2cccs2)CC1 | -6.55
CCc1ccc(NC(=O)CN2CCC(C(=O)c3ccc(OC)cc3)CC2)cc1 | -3.64
COc1ccc(C(Nc2cc(C)ccn2)c2ccc3ccc(C)nc3c2O)cc1 (stereo not drawn) | 4.46
COc1ccc(S(=O)(=O)Nc2ccc(Cc3ccncc3)cc2)cc1C | 0.33
O=S(=O)(c1ccc(F)c(F)c1)N1CCN(Cc2ccc3c(c2)OCO3)CC1 | -9.04
CCCCn1c(N)c(N(C)C(=O)c2ccc(Br)o2)c(=O)[nH]c1=O | 7.35
COc1ccc(Cc2nc3ccc(C(=O)NC(C)c4cn(C)nc4C)cc3o2)cc1 (stereo not drawn) | 9.59

Structure (SMILES) | hERG current change (%, negative = inhibition) at 1uM [%]
CCN1CCN(c2ccc(S(=O)(=O)N3CCCCC3)cc2NC(=O)c2ccc(OC(F)F)cc2)CC1 | -56.4
Cn1c(NC(=O)c2cc(-c3ccc4c(c3)OCO4)nc3ccccc23)cc(=O)n(C)c1=O | 2.87
COc1ccc(CCNC(=O)Cn2c(=O)n(CC3CCCO3)c(=O)c3ccccc32)cc1OC (stereo not drawn) | 3.58
Cc1sc(-n2c(C)cc(C=C3C(=O)NC(=O)NC3=O)c2C)c(C#N)c1C | 11.2
CC(OC(=O)CCC(=O)c1cccs1)C(=O)NC1CCCCC1C (stereo not drawn) | 0.622
CCOC(=O)C1(CCOc2ccccc2)CCN(Cc2nccn2CC)CC1 | -5.37
O=C(NCCCN1CCOCC1)c1ccc(N2CCCC2)c([N+](=O)[O-])c1 | 4.41
Cl.OCCNc1nc(N2CCN(Cc3ccccc3)CC2)nc2ccccc12 | -28.6
CC1(c2ccc(OC(F)F)cc2)NC(=O)N(CC(=O)Nc2ccc(F)cc2)C1=O (stereo not drawn) | -15.6
COC(=O)c1sccc1-n1cccc1C(=O)C(=O)N1CCOCC1 | -87.6
CCOC(=O)c1cnc2c(OC)cccc2c1Nc1ccc2c(c1)OCCO2 | -3.26
CC1CCN(CCCCOc2ccc([N+](=O)[O-])cc2)CC1 | -77.8
O=C(OCC(=O)N1CCOCC1)c1cnc(Cl)c(Cl)c1 | -0.0536
COc1ccc(F)cc1C(=O)C1CCCN(Cc2ccc(O)cc2)C1 (stereo not drawn) | -25.1
CCCCCn1c(SCCN2CCOCC2)nc2c1c(=O)[nH]c(=O)n2C | -40.7
O=S(=O)(Nc1cc(Sc2cccc3cccnc23)c(O)c2ccccc12)c1ccc(F)cc1 | 13.4
CC(=O)N=c1c(C#N)cc2c(=O)n3ccccc3nc2n1CCCOC(C)C | 8.03
CC(C)(C)n1nc2c(c1NC(=O)c1ccc(C(F)(F)F)cc1)CS(=O)(=O)C2 | -9.67
CCOC(=O)Cn1nnc(-c2cccc(OC)c2)n1 | 9.82
CC(=O)Nc1ccc(S(=O)(=O)Nc2ccc(S(=O)(=O)Nc3ncccn3)cc2)cc1 | 8.81
COc1ccccc1C1/C(=C(/O)c2ccccc2)C(=O)C(=O)N1CC(C)C (stereo not drawn) | 10.7
